Test results reported in article PMC7862700, “An all-to-all approach to the identification of sequence-specific readers for epigenetic DNA modifications on cytosine”.

Columns and labels:
Assay in all cases: DAPPL (digital affinity profiling via proximity ligation, sequencing); 10 mM Tris-HCl pH 7.5, 50 mM NaCl, 1 mM DTT, 4% glycerol, room temperature, 30 min; GST-TFs on glutathione beads, 16-mer random dsDNA library, 0.1% formaldehyde crosslink after washing; high values mean tight binding
Conditions in all cases: protein: recombinant; tags: N-terminal GST; dsDNA, one strand shown
FLI1 = biological target: T1, FLI1 (Homo sapiens, UniProt Q01543 1-452)
T1 sequence: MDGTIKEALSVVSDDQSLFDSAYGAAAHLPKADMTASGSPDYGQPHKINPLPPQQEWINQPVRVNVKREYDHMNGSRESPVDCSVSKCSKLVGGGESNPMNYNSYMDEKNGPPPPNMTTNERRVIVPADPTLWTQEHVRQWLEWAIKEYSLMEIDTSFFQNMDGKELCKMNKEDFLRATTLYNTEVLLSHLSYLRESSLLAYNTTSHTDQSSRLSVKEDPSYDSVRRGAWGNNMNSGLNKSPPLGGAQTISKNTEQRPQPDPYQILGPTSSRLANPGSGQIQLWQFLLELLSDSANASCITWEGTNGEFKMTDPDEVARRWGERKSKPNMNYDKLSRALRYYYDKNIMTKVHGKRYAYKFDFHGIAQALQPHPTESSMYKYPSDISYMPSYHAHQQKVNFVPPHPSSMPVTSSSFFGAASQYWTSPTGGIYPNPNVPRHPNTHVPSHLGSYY
Outline: (§1)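 After expression in yeast as GST fusions, human transcription factors were bound to glutathione beads, DNA-barcoded and mixed with a tag-only sample. The pools were incubated with 200 nmole of a 16-mer random double-stranded DNA library in Tris/NaCl/DTT/glycerol buffer (30 min, room temperature), washed and crosslinked with 0.1% formaldehyde. Proximity ligation with BsaI/T4 ligase ran for 1 h at 37 °C, before PCR amplification and sequencing on an Illumina NextSeq500. Binding signal is a hexamer's read frequency for a factor divided by its frequency for the tag-only sample.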

ERG = biological target: T2, ERG (Homo sapiens, UniProt P11308 1-479)
T2 sequence: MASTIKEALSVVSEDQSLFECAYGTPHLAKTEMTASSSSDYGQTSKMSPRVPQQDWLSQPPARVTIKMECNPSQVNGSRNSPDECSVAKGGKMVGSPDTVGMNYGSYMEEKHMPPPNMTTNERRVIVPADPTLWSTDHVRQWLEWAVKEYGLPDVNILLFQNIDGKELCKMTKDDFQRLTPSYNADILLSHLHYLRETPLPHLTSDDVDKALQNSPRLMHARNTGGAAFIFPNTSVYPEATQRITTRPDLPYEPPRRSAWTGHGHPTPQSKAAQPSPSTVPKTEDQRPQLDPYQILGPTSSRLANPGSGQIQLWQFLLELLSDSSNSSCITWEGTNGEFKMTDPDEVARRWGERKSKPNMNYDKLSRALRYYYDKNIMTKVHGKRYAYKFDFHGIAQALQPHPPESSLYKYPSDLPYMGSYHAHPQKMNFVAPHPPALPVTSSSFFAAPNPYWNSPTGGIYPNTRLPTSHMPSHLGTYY
Outline: as §1

ELF1 = ELF1 (Homo sapiens, UniProt P32519 1-619)
Outline: as §1

EHF = biological target: T3, EHF (Homo sapiens, UniProt Q9NZC4 1-300)
T3 sequence: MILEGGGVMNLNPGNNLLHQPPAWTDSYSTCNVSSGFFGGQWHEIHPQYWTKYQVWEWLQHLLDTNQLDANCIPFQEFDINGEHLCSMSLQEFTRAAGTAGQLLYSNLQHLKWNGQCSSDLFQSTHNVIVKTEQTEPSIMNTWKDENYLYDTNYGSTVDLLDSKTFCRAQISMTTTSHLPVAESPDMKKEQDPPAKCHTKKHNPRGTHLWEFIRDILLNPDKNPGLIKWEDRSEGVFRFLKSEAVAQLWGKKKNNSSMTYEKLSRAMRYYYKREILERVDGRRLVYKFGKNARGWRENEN
Outline: as §1

SPIB = SPIB (Homo sapiens, UniProt Q01892 1-262)
Outline: as §1

FEV = biological target: T4, FEV (Homo sapiens, UniProt Q99581 1-238)
T4 sequence: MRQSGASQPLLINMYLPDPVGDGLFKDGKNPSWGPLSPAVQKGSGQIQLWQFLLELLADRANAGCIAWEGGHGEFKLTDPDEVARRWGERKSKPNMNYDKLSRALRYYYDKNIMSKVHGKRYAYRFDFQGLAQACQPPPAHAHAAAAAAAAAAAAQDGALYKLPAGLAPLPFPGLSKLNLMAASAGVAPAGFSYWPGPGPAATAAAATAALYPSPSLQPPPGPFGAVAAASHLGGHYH
Outline: as §1

ETV5 = ETV5 (Homo sapiens, UniProt P41161 1-510)
Outline: as §1

SPIC = biological target: T5, SPIC (Homo sapiens, UniProt Q8N5J4 1-248)
T5 sequence: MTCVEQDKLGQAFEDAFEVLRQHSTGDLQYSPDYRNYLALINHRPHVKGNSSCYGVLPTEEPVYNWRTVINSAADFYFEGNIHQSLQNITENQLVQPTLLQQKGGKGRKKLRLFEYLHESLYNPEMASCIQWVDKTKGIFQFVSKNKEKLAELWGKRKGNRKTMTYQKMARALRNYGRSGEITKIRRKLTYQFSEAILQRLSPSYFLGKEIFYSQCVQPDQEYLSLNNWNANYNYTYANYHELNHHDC
Outline: as §1

ELF4 = ELF4 (Homo sapiens, UniProt Q99607 1-663)
Outline: as §1

ERF = biological target: T6, ERF (Homo sapiens, UniProt P50548 1-548)
T6 sequence: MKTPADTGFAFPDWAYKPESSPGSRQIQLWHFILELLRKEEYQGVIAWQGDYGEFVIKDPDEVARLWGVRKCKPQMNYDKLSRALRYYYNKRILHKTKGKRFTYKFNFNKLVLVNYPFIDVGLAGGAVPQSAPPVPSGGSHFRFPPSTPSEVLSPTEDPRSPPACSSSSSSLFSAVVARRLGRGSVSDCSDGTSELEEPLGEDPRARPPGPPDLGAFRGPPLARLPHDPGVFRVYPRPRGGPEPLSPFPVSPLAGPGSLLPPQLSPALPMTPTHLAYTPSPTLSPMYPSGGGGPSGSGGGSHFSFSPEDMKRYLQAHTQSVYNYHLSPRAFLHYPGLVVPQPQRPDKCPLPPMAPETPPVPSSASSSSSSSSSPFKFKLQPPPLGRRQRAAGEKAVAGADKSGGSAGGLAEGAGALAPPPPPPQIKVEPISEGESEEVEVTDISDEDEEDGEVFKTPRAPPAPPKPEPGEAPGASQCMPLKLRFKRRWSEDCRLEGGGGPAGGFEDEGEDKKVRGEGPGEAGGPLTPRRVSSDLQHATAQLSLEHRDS
Outline: as §1

ETV3L = biological target: T7, ETV3L (Homo sapiens, UniProt Q6ZN32 1-361)
T7 sequence: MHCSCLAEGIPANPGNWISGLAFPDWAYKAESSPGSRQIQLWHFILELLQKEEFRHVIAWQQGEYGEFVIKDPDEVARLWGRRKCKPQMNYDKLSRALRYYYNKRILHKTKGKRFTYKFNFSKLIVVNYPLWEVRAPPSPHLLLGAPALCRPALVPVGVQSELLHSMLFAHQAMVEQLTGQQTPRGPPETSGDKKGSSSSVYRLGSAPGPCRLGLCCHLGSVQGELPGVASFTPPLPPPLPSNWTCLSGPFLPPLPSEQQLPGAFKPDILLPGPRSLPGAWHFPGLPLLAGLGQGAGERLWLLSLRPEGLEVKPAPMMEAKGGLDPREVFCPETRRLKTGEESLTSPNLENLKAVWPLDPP
Outline: as §1

ETS2 = biological target: T8, ETS2 (Homo sapiens, UniProt P15036 1-469)
T8 sequence: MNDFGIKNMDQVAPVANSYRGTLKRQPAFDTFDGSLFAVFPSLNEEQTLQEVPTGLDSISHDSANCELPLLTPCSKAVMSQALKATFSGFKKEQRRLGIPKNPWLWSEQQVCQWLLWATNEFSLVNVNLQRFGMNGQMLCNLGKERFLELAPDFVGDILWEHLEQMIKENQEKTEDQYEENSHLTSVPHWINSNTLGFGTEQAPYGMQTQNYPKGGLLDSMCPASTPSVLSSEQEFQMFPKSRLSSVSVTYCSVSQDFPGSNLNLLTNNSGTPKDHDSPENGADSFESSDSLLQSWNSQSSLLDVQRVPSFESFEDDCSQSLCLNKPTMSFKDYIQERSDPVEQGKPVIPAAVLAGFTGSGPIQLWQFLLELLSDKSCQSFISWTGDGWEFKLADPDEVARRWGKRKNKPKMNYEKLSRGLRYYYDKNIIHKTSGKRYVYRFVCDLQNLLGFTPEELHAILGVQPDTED
Outline: as §1

ETV3 = biological target: T9, ETV3 (Homo sapiens, UniProt P41162-2 1-143)
T9 sequence: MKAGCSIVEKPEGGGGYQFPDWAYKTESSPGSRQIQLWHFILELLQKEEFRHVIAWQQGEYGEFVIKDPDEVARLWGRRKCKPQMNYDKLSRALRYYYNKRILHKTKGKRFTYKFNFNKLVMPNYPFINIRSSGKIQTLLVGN
Outline: as §1

Chain of SPIB (Q01892 whole entry): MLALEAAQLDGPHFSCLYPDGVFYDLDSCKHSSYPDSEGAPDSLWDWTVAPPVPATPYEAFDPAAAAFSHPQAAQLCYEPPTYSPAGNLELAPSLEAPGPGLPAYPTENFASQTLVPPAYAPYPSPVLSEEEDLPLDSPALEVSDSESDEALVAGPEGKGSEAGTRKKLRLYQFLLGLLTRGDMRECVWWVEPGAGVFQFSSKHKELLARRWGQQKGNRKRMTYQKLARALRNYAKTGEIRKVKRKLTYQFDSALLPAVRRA
Chain of ELF4 (Q99607 whole entry): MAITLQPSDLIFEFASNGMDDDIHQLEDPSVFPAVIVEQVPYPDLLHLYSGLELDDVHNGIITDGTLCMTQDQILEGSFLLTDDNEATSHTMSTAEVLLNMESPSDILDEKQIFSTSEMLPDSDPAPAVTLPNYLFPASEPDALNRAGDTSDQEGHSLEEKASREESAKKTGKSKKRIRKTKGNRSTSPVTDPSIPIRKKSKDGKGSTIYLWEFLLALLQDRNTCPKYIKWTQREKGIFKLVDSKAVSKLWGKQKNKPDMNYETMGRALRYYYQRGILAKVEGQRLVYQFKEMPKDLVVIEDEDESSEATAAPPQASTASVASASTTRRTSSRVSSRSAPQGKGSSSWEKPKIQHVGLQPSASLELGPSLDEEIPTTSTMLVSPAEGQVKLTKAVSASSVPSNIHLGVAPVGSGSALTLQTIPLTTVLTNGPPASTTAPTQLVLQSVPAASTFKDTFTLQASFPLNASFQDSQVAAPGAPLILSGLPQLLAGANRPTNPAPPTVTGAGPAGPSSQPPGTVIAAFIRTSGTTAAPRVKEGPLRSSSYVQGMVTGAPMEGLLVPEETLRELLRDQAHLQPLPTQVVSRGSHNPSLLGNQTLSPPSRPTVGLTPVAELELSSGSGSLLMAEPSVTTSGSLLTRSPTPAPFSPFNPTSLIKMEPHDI
Chain of ETV5 (P41161 whole entry): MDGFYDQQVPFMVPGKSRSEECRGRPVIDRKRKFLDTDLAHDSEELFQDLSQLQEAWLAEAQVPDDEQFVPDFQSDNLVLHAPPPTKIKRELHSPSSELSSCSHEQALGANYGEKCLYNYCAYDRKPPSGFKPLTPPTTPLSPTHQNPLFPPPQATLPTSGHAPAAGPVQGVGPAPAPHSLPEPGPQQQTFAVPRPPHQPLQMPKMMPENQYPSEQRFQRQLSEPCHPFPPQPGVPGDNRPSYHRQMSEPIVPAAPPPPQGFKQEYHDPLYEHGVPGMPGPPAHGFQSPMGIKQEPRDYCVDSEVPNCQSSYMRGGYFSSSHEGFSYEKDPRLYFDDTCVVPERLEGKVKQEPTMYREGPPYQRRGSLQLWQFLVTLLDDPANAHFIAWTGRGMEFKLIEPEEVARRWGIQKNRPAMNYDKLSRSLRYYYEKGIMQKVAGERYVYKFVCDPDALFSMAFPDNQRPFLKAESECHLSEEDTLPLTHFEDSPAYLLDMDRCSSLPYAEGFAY
Chain of ELF1 (P32519 whole entry): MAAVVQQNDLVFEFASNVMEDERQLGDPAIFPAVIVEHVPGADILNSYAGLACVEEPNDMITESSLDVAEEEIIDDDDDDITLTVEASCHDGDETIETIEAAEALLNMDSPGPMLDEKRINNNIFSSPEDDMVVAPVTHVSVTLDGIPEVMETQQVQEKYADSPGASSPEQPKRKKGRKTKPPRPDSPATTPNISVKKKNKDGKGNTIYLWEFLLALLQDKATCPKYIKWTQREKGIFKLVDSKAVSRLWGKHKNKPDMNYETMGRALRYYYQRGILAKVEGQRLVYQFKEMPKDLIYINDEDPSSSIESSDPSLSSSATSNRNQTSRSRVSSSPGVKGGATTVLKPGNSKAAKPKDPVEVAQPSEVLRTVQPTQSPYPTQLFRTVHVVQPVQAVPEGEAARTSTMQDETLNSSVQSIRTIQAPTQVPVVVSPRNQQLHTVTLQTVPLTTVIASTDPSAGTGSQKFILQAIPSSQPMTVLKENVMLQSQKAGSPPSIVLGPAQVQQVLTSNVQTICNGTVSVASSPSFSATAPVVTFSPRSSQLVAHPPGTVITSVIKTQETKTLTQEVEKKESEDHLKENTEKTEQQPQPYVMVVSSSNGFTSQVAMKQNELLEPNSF

CGCTGG
binding signal (FLI1): 1.05 fold enrichment (6-mer frequency, TF over GST control) | binding signal (ERG): 1.03 fold enrichment (6-mer frequency, TF over GST control) | binding signal (ELF1): 1.08 fold enrichment (6-mer frequency, TF over GST control) | binding signal (EHF): 1 fold enrichment (6-mer frequency, TF over GST control) | binding signal (SPIB): 1.01 fold enrichment (6-mer frequency, TF over GST control) | binding signal (FEV): 1.02 fold enrichment (6-mer frequency, TF over GST control) | binding signal (ETV5): 1 fold enrichment (6-mer frequency, TF over GST control) | binding signal (SPIC): 1.01 fold enrichment (6-mer frequency, TF over GST control) | binding signal (ELF4): 1.02 fold enrichment (6-mer frequency, TF over GST control) | binding signal (ERF): 1.05 fold enrichment (6-mer frequency, TF over GST control) | binding signal (ETV3L): 1.03 fold enrichment (6-mer frequency, TF over GST control) | binding signal (ETS2): 1.1 fold enrichment (6-mer frequency, TF over GST control) | binding signal (ETV3): 1.12 fold enrichment (6-mer frequency, TF over GST control)
